# Data published in PubChem BioAssay (NCATS).
# Values joined by “and” are separate entries in the source; they are usually repeats but may differ in a detail not shown here. Equal entries are not always repeated. Records with an inconclusive call do not appear. Active and inactive are the calls of the source. The call rests on the fitted dose curve; in most records, active means well fitted curve in the direction sought with a large enough effect; inconclusive means small, poorly fitted or top-dose-only effect, or another doubt; inactive means no such curve, though single readings can be large; an effect the other way counts as inactive or inconclusive.
# Test system: Zika virus NS2B-NS3 protease (linked construct)
# Experiment: 384 well plate NINDS Rhodamine confirmatory qHTS for Zika virus inhibitors (AID 1347164); further: potency means the concentration at half of the fitted maximal effect; nearly all actives have a fitted effect of over 65% in size
# Conditions: rhodamine-110 peptide substrate fluorescence
# How it was run: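 Cleavage of Ac-LKRR-Rhodamine 110 (10 microM final) by linked protease (final 5, 30 or 60 nM) was followed as fluorescence at 485/538 nm after 25 min, room temperature, dark. Compounds preincubated ~15 min.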
row,Structure (SMILES),Potency
1,O=C1C(I)=CC(=C(c2cc(I)c(O)c(I)c2)c2ccccc2C(=O)O)C=C1I,8.91 µM (active)
2,CN(C)[C@@H]1C(=O)C(C(N)=O)=C(O)[C@@]2(O)C(=O)C3=C(O)c4c(O)cccc4[C@@](C)(O)[C@H]3[C@H](O)[C@@H]12,50.1 µM (active) and 2.51 µM (active)
3,CC1=C(O)C(=O)C=C2C1=CC=C1[C@@]2(C)CC[C@@]2(C)[C@@H]3C[C@](C)(C(=O)O)CC[C@]3(C)CC[C@]12C,28.2 µM (active)
4,O=C(O)c1cc(Oc2ccc(C(F)(F)F)cc2Cl)ccc1[N+](=O)[O-],316 µM (active)

# Target: Lysine-specific demethylase 5B (Homo sapiens) (UniProt Q9UGL1)
# Experiment: Optimization screen for KDM5B Histone Demethylases FDH coupled qHTS against the LOPAC library (AID 1347166); further: 0% is about no effect
# Conditions: KDM5B demethylation, FDH-coupled NADH fluorescence (FDH is formaldehyde dehydrogenase); series mostly up to 57.5 µM; activity, negative = inhibition: at the top concentration
# How it was run: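 KDM5BDeltaAP (200nM final) preincubated 10 min with compound, then 12.5uM H3K4Me3, 25uM a-ketoglutarate, ascorbate, Fe(II), NAD+ and FDH added; 50mM HEPES pH 7.5, 0.01% Tween-20. NADH fluorescence (340/450 nm) change over 30 min, room temperature.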
# Sequence of Lysine-specific demethylase 5B (Homo sapiens) (Q9UGL1 whole entry, looked up): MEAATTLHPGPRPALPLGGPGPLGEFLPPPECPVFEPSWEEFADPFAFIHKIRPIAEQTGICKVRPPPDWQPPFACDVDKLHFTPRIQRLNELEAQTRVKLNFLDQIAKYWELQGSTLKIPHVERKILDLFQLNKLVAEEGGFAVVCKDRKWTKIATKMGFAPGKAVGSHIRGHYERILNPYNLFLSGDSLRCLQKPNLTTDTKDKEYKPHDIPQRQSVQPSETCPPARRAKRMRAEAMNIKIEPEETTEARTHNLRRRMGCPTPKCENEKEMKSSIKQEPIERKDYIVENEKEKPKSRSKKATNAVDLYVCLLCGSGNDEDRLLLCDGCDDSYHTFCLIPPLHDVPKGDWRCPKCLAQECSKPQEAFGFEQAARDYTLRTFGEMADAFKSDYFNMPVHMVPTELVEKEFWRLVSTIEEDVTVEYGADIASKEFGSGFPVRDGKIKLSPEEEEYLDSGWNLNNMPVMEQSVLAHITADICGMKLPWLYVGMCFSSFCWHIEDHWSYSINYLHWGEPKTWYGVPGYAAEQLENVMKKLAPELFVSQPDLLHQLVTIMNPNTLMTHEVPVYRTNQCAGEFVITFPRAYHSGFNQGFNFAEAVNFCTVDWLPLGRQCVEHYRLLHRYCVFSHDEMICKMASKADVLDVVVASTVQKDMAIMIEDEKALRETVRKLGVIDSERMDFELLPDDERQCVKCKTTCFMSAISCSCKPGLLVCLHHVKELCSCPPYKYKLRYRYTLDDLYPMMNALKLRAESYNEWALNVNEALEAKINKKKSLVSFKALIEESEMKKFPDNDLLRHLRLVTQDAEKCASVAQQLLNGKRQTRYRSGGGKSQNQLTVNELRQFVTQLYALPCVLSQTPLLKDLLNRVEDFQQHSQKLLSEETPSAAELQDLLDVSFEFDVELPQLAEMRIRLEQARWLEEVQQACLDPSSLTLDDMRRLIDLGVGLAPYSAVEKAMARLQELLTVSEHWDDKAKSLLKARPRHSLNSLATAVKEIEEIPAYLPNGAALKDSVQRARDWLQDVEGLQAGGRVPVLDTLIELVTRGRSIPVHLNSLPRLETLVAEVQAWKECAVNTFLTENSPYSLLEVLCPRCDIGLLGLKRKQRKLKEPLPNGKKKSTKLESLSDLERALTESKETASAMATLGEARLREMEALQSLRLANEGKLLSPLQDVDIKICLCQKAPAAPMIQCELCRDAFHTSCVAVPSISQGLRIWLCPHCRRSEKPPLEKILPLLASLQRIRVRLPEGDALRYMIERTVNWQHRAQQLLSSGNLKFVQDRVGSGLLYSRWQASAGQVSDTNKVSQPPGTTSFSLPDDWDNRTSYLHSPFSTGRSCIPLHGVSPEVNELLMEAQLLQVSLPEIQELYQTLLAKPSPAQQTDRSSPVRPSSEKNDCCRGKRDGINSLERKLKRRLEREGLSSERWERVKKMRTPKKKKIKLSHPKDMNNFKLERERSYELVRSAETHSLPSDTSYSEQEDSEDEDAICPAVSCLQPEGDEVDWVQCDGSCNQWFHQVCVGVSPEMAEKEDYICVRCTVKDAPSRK
Structure (SMILES),"activity, negative = inhibition",outcome
C/C=C(/C)C(=O)O[C@H]1C(C)=C2[C@H]([C@@H]1OC(=O)CCCCCCC)[C@@](C)(OC(C)=O)C[C@H](OC(=O)CCC)[C@@]1(O)[C@H]2OC(=O)[C@@]1(C)O,-27.4% (inactive),
Clc1cnc(Oc2ccc(Oc3ncc(Cl)cc3Cl)cc2)c(Cl)c1,-7.93% (inactive),
c1ccc(CCCN2CCN(CCOC(c3ccccc3)c3ccccc3)CC2)cc1,-8.57% (inactive),
Oc1ccc2c3c1O[C@H]1c4[nH]c5c(c4C[C@@]4(O)[C@@H](C2)N(CC2CC2)CC[C@]314)C[C@@]1(O)[C@H]2Cc3ccc(O)c4c3[C@@]1(CCN2CC1CC1)[C@H]5O4,-6.32% (inactive),
CC(C)NC(C)Cc1ccc(I)cc1 (stereo not drawn),-4.81% (inactive),
C[C@@H](N)Cc1cnc[nH]1,-9.73% (inactive),
COC(=O)[C@@H](N)CCCN=C(N)N[N+](=O)[O-],-10.5% (inactive),
NC1CC1c1ccccc1 (stereo not drawn),-5% (inactive),
NC(CP(=O)(O)O)C(=O)O (stereo not drawn),-6.53% (inactive),
NCc1cc(=O)[nH]o1,-2.29% (inactive),
C#CCOC(=O)C1=CCCN(C)C1,-4.63% (inactive),
CCCN(CCC)[C@@H]1CCc2ccc(O)cc2C1,3.21% (inactive),
c1ccc2sc(C3(N4CCCCC4)CCCCC3)cc2c1,-7.11% (inactive),
C[N+]1(C)C2CCC1CC(OC(=O)C(CO)c1ccccc1)C2 (stereo not drawn),,inactive
CCCN1CCO[C@@H]2c3cc(O)ccc3OC[C@H]21,,inactive
Cn1cnc(CCN)c1,-6.57% (inactive),
CC[C@@]1(O)C(=O)OCc2c1cc1n(c2=O)Cc2cc3ccccc3nc2-1,565% (inactive),
NC(N)=NOCCC(N)C(=O)O (stereo not drawn),2.2% (inactive),
CNCCc1c[nH]c2ccc(O)cc12,-26% (inactive),
O=C1CCCN1CC#CCN1CCCC1,-15.6% (inactive),
CCCN1CCC[C@H](c2cccc(O)c2)C1,-2.97% (inactive),
O=C(O)CC[N+](=O)[O-],-7.22% (inactive),
O=C(Cc1ccc(Cl)c(Cl)c1)N1CCCCC1CN1CCCC1 (stereo not drawn),-6.44% (inactive),
CC1=NN=C(c2ccc(N)cc2)c2cc3c(cc2C1)OCO3,-23.8% (inactive),
